# Results reported in PubChem BioAssay (Tox21).
# Several values for one entry are separate records, joined by “and”; a condition that tells them apart may be missing. Equal values may be shown once. Records with an inconclusive call do not appear. Activity calls are given as the source filed them. The call rests on the fitted dose curve; in most records, active means well fitted cell-killing curve with a large enough effect in the repeat runs; inconclusive means weak or mixed curves, or effect the other way; inactive means no such curve, though single readings can be large or run the other way.
# Assay: qHTS assay to identify small molecule antagonists of the peroxisome proliferator-activated receptor gamma (PPARg) signaling pathway - cell viability counter screen (AID 743194); further: nearly all actives have a fitted effect of over 55% in size
# Settings: PPARg-bla HEK293H viability, CellTiter-Glo luminescence, 17 h; Potency: co-treated with 50 nM rosiglitazone unless noted; series mostly up to 62.6 µM; activity change, negative = cytotoxicity: at the top concentration
# Text: U.S. Tox21 Program National Center for Advancing Translational Sciences [NCATS] NIH Chemical Genomics Center [NCGC] U.S. Environmental Protection Agency [EPA] National Institutes of Environmental Health Sciences [NIEHS] National Toxicology Program [NTP] U.S. Food and Drug Administration [FDA] Tox21 Assay Overview: The peroxisome proliferator-activated receptors (PPARs) are lipid-activated transcription factors of the nuclear receptor superfamily with three distinct subtypes namely PPAR alpha, PPAR delta (also called PPAR beta) and PPAR gamma (PPARg). All these subtypes heterodimerize with Retinoid X receptor (RXR) and these heterodimers regulate transcription of various genes. PPAR-gamma receptor (glitazone receptor) is involved in the regulation of glucose and lipid metabolism. To identify the compounds that activate PPAR-gamma signaling, GeneBLAzer PPAR gamma UAS-bla HEK293H cell line (Invitrogen, Carlsbad, CA, USA) containing a beta-lactamase reporter gene under the control of an Upstream Activator Sequence (UAS) was used to screen the Tox21 compound library. The cytotoxicity of the Tox21 compound library against the PPARg-bla cell line was tested in parallel by measuring the cell viability using CellTiter-Glo assay in the same wells.
# Tox21 Assay Protocol Summary: PPARg-bla cells were dispensed at 3000 cells/5uL/well in 1536-well black wall/clear bottom plates using a Multidrop Combi (Thermo Fisher Scientific, Waltham, MA) dispenser. After the assay plates were incubated at 37 C and 5% CO2 for 5 h, 23 nL of compounds dissolved in DMSO, positive controls or DMSO only was transferred to the assay plate by a Pintool station (Kalypsys, San Diego, CA), followed by addition of 1ul Rosiglitazone (50 nM, final concentration in the wells). The assay plates were incubated at 37 C for 17 h, and then 1 uL of LiveBLAzerTM B/G FRET substrate was added using a Bioraptr Flying Reagent Dispenser (FRD) workstation (Beckman Coulter, Indianapolis, IN, USA). The assay plates were incubated at room temperature for 1 h and fluorescence intensity was measured by an Envision plate reader (PerkinElmer, Shelton, CT). For cell viability readout that measures cytotoxicity, 4 ul/well of CellTiter-Glo reagent was added into the assay plates using a Flying Reagent Dispenser. After 30 min incubation at room temperature, the luminescence intensity in the plates was measured using a ViewLux plate reader (PerkinElmer).
# On the % scale 0 is the no-effect control and ±100 the full control effect; potency means the concentration at half of the fitted maximal effect.
Structure (SMILES),"activity change, negative = cytotoxicity",Potency
Cn1cc(C2=C(c3cn(C4CCN(Cc5ccccn5)CC4)c4ccccc34)C(=O)NC2=O)c2ccccc21,-12.1% (inactive),–
COc1cc(N)c(Cl)cc1C(=O)NC1CN2CCC1CC2 (stereo not given),9.61% (inactive),–
Cc1cc(N=Nc2ccccc2C)ccc1N,-10.7% (inactive),–
CCC[CH2][Sn]([CH2]CCC)([CH2]CCC)[O]C(=O)c1ccccc1,–,0.49 µM (active)
CC1(c2ccc(Oc3ccccc3)cc2)OC(=O)N(Nc2ccccc2)C1=O (stereo not given),–,8.76 µM (active)
CC(C)(O)c1cnn2c(-c3ccc(F)c(-c4c(F)cccc4C#N)c3)cnc2n1,-14.7% (inactive),–
BrC(Br)Br,14.4% (inactive),–
ClC(Cl)=C(c1ccc(Cl)cc1)c1ccc(Cl)cc1,-18.3% (inactive),–
CC(c1ccc(O)cc1)c1ccc(O)cc1,-0.468% (inactive),–
BrCBr,"7.44% [at 81.1 µM, co-treated with 50 nM rosiglitazone] (inactive)",–
CCOCn1c(-c2ccc(Cl)cc2)c(C#N)c(Br)c1C(F)(F)F,–,1.95 µM (active)
C[C@@H]1O[C@@H](O[C@H]2C[C@@H](O)[C@]3(CO)[C@H]4[C@H](O)C[C@]5(C)[C@@H](C6=CC(=O)OC6)CC[C@]5(O)[C@@H]4CC[C@]3(O)C2)[C@H](O)[C@H](O)[C@H]1O,–,13.1 nM (active) and 119 nM (active)
CN(C)CCc1c[nH]c2ccc(O)cc12,17.8% [at 81.1 µM] (inactive),–
CC(C)[C@H](C(=O)OC(C#N)c1cccc(Oc2ccccc2)c1)c1ccc(OC(F)F)cc1 (stereo not given in full),-9.17% (inactive),–
c1ccc2c(c1)[nH]c1cnccc12,-3.6% (inactive),–
CCCCCCCCCCCCCCCC[n+]1ccccc1,–,26.6 µM (active) [middle of 4 runs]
N#CCCSCCC#N,14.2% (inactive),–
CC(=O)[O-].CC(=O)[O-].O.O.[Cd+2],–,0.682 µM (active)
CN(C)C(=S)S,–,inactive
Cc1cc(C)c(C2=C(OC(=O)CC(C)(C)C)C3(CCCC3)OC2=O)c(C)c1,"8.03% [at 81.1 µM, co-treated with 50 nM rosiglitazone] (inactive)",–

Structure (SMILES),"activity change, negative = cytotoxicity",Potency
CCCCCCCCCCCCBr,-10.5% (inactive),–
C[C@]12CC[C@@H]3c4ccc(OC(=O)N(CCCl)CCCl)cc4CC[C@H]3[C@@H]1CC[C@@H]2O,-11.2% (inactive),–
ClC1=C(Cl)C2(Cl)C3C(Cl)C=CC3C1(Cl)C2(Cl)Cl (stereo not given),–,55.2 µM (active) and 24.5 µM (active)
Nc1ccc(Sc2ccc(N)cc2)cc1,-35.3% (inactive),–
Oc1ccc(C(c2ccc(O)cc2)(C(F)(F)F)C(F)(F)F)cc1,–,43.6 µM (active)
O=c1oc2ccccc2c(O)c1Cc1c(O)c2ccccc2oc1=O,-9.13% (inactive),–
CC(=O)/C=C/c1ccc2c(c1)OCO2,"-2.18% [at 81.1 µM, co-treated with 50 nM rosiglitazone] (inactive)",–
CC(=O)Nc1ccc2c(c1)Cc1ccccc1-2,"-1.01% [at 81.1 µM, co-treated with 50 nM rosiglitazone] (inactive)",–
O=c1ssc(Cl)c1Cl,–,38.9 µM (active)
O=C1c2ccccc2C(=O)C1C(=O)C(c1ccccc1)c1ccc(Cl)cc1 (stereo not given),–,11 µM (active)
CC(C)(C)c1cc([N+](=O)[O-])cc(C(C)(C)C)c1O,–,6.16 µM (active)
N#CSCSC#N,–,27.3 µM (active)
Cc1cc(C(F)(C(F)(F)F)C(F)(F)F)ccc1NC(=O)c1cccc(I)c1C(=O)NC(C)(C)CS(C)(=O)=O,-19.6% (inactive),–
Oc1ccc(C2(c3ccc(O)cc3)CCCCC2)cc1,–,41.3 µM (active)
C[C@]12CC[C@H]3[C@@H](CCC4=CC(=O)CC[C@@]43C)[C@@H]1CC[C@@H]2O,0.124% [at 62.6 µM] (inactive),–
CCN(CC)C(=S)[S-].CCN(CC)C(=S)[S-].[Zn+2],–,2.17 µM (active)
c1ccc(OCC2CO2)cc1 (stereo not given),"-3.01% [at 81.1 µM, co-treated with 50 nM rosiglitazone] (inactive)",–
ClC1=C(Cl)[C@]2(Cl)[C@@H]3[C@@H]4C[C@@H]([C@H]5O[C@@H]45)[C@@H]3[C@@]1(Cl)C2(Cl)Cl,–,43.6 µM (active)
C1CCC2CCCCC2C1 (stereo not given),"9.31% [at 81.1 µM, co-treated with 50 nM rosiglitazone] (inactive)",–
O=C(CCCN1CCC2(CC1)C(=O)NCN2c1ccccc1)c1ccc(F)cc1,-7.56% (inactive),–
